Hit rate of the full screen: of about 5,500 compounds, about 2,000 (36%) were called active. Inconclusive results (about 18%) are left out. Rule as the data show it: active = normalized growth mostly below about 0.91 (no sharp cut-off); inconclusive = no clear call, values can overlap the other calls; inactive = mostly above about 0.92. The list shows a part of the results.
Test: chemical genetic growth profiling, strain panel (AID 1159580);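 also: tested at 20 µM; growth read once vehicle control cultures reached saturation at 30 °C; 1 = growth at the plate median or of vehicle wells; lower values mean less growth of the strain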
Conditions: S. cerevisiae deletion strains, growth OD

Measured: normalized growth

Cc1nc2sccn2c(=O)c1CCN1CCC(=C(c2ccccc2)c2ccc(F)cc2)CC1
inactive: locus YAL013W, strain DEP1, stronger effect = lower value 0.965 | locus YAL040C, strain CLN3, stronger effect = lower value 0.99 | locus YCL061C, strain MRC1 (second series), stronger effect = lower value 0.993 | locus YDR150W, strain NUM1, stronger effect = lower value 0.995 | locus YDR363W, strain ESC2, stronger effect = lower value 0.985 | locus YJR075W, strain HOC1, stronger effect = lower value 1.01 | locus YMR263W, strain SAP30, stronger effect = lower value 0.992 | locus YNL175C, strain NOP13, stronger effect = lower value 1.04 | locus YNL197C, strain WHI3, stronger effect = lower value 1.05 | locus YNL224C, strain SQS1, stronger effect = lower value 1.02 | locus YNL322C, strain KRE1, stronger effect = lower value 0.956 | locus YPL241C, strain CIN2, stronger effect = lower value 0.992

From PubChem BioAssay AID1159580 (chemical genetic matrix, 2015)
